Tau fluor cs = counter-screen for tau fibril formation inhibitors | Potency, µM (titrated, usually from 57.7 µM), inactives show top-dose activity change, negative = decrease | 280,000 compounds, 0.93% hits | AID 1463 | tau K18 P301L Alexa594 fluorescence, heparin fibrillization; note: nearly all actives have a fitted effect of over 55% in size
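Human tau K18 P301L (15 uM unlabeled, 0.24 uM Alexa 594-labeled) in 100 mM sodium acetate pH 7 with 20 uM heparin, 6 hr at 37 C. ThT 30 uM added, 1 hr ambient; Alexa 594 FP and total fluorescence read at 555/632 nm.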
HPGD inh = HPGD (human) dehydrogenase inhibition. P15428. purified HPGD, NADH fluorescence kinetic, PGE2 substrate. AID 894. 150,000 compounds, 4.3% hits. Potency, µM, for inactives: at the top dose activity change, negative = inhibition, actives largely listed as inhibitors; active = well fitted inhibition curve with a large enough effect, not every such curve was filed as active; inconclusive = small, poorly fitted or top-dose-only effect, or another doubt; inactive = no such curve, though single readings can be large or run the other way
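20 nM HPGD preincubated 15 min at room temperature with compound in 50 mM Tris-HCl pH 8, 0.01% Tween 20. Started with 1 mM NAD+ and 30 uM prostaglandin E2; NADH fluorescence (360/450 nm) read 5 times over 30-s intervals, last minus first.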
Tau fibril FP = blocks human tau fibril formation measured by polarization | P10636 | AID 1468 | 280,000 compounds, 0.39% hits | K18 P301L tau heparin fibrillization, Alexa594 FP, 6 h | Potency, µM (doses to about 57.7 µM), inactives show top-dose activity, negative = inhibition, usual class: inhibitors; note: nearly all actives have a fitted effect of over 55% in size
Target sequence (P10636 561-689 P618L limits assumed): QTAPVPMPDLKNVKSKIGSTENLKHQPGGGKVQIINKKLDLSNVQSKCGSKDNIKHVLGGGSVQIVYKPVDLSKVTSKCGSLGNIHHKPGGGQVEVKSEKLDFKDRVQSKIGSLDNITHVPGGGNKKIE
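Steps: dispense K18 P301L tau (15 uM plus 0.24 uM Alexa 594 tracer, final) in pH 7 sodium acetate; add compound; add heparin (20 uM final); incubate 6 hr, 37 C; add ThT (30 uM final); after 1 hr ambient, read FP.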
NPSR antag = blocks cAMP signaling of the human neuropeptide S receptor. Q6W5P4. CHO-NPSR cells, cAMP TR-FRET, antagonist mode. Potency, µM (doses to about 38.3 µM), for the others: at the highest dose activity change, negative = inhibition, usual class: inhibitors. 220,000 compounds, 1% hits; note: nearly all actives have a fitted effect of over 50% in size
ALDH1A1 inh = inhibitors of human aldehyde dehydrogenase 1A1. P00352. Purified ALDH1A1, NADH fluorescence, propionaldehyde substrate. Potency, µM (highest dose often 75.3 µM), for the others: at the top dose activity, negative = inhibition, usual class: inhibitors. 220,000 compounds, 7.3% hits; active = well fitted inhibition curve with a large enough effect, not every such curve was filed as active; inconclusive = small, poorly fitted or top-dose-only effect, or another doubt; inactive = no such curve, though single readings can be large or run the other way;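 note: plate controls were no enzyme wells and a reference inhibitor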
Target sequence (P00352 whole entry, looked up): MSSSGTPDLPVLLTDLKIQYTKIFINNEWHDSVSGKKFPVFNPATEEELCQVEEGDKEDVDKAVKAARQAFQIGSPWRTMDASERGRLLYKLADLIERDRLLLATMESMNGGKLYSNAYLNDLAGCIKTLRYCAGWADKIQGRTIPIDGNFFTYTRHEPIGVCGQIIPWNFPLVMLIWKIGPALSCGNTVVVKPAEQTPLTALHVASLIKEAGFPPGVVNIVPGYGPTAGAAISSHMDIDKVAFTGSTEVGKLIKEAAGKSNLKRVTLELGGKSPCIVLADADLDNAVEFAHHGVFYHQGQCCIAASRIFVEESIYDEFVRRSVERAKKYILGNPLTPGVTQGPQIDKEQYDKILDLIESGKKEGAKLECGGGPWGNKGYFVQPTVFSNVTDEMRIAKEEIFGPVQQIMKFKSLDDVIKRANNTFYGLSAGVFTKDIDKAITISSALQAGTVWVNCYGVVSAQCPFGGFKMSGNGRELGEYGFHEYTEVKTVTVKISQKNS
Tau ThT inhib = tau fibrillization inhibition (ThT binding). recombinant tau K18 P301L, heparin-induced fibrillization, ThT fluorescence. Potency, µM (doses to about 57.4 µM), for the others: top-dose activity, negative = inhibition, usual class: inhibitors. 270,000 compounds, 2.1% hits. AID 1460; note: nearly all actives have a fitted effect of over 55% in size
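Using a mix of unlabeled (15 uM) and Alexa 594-labeled (0.24 uM) tau K18 P301L, heparin-triggered fibrillization over 6 hr at 37 C was scored by ThT fluorescence.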
Starred values were filed as active, the others as inactive; [ ] = another dose, or the depositor's remark. Most compounds without a hit are left out; they make up all but 9.5% or so of the library. Unless noted, calls come from the whole dose curve; as a rule, active = well fitted curve in the direction sought with a large enough effect; inconclusive = small, poorly fitted or top-dose-only effect, or another doubt; inactive = no such curve, though single readings can be large; an effect the other way counts as inactive or inconclusive. Unless noted, % is set by controls: 0 for no effect and ±100 for the full control effect; potency is the fitted concentration of half-maximal effect.

Results for Nc1nc(-c2ccccc2)c(-c2ccccc2)c(-c2nc(N)nc(-c3ccccc3)c2-c2ccccc2)n1 ?
HPGD inh: -1%; ALDH1A1 inh: 6%[13.5 µM]

How did Cc1ccc2oc(-c3ccccc3C(=O)O)cc(=O)c2c1 do in these assays?
Tau fluor cs: 6%; HPGD inh: -28%; Tau fibril FP: 2%; NPSR antag: 1%[46.1 µM]; ALDH1A1 inh: -3%; Tau ThT inhib: -6%

Results for Cc1ccc(Cl)cc1NC(=S)N(Cc1cccnc1)Cc1ccccc1Cl ?
Tau fluor cs: -26%; Tau fibril FP: 7%; NPSR antag: -58%; ALDH1A1 inh: 11µM*; Tau ThT inhib: -18%

What do the screens show for `COc1ccc(/C(N)=N/OC(=O)Cc2ccc(OC)c(OC)c2)cc1`?
Tau fluor cs: -16%; Tau fibril FP: -7%; NPSR antag: -8%[46.1 µM]; ALDH1A1 inh: 7.9µM*; Tau ThT inhib: inconclusive

How did CCC(=O)NC(=S)Nc1ccc(NC(=O)COc2ccccc2)cc1 do in these assays?
Tau fluor cs: 4%; HPGD inh: -17%; Tau fibril FP: 7%; NPSR antag: 2%; ALDH1A1 inh: 25µM*; Tau ThT inhib: inconclusive

What do the screens show for `CC1(C)CNc2cc(N)ccc2S1`?
Tau fluor cs: 14µM*[quencher]; Tau fibril FP: inconclusive; NPSR antag: -14%; ALDH1A1 inh: -1%; Tau ThT inhib: 16µM*

What do the screens show for `Nc1ccc(C(=O)c2cccs2)cn1`?
Tau fluor cs: 13%; Tau fibril FP: -2%; NPSR antag: -4%; ALDH1A1 inh: 1%; Tau ThT inhib: 4%

What do the screens show for `Cc1[nH]n(S(=O)(=O)Cc2ccccc2)c(=O)c1N=Nc1ccccc1Cl`?
Tau fluor cs: -22%; Tau fibril FP: 11%; NPSR antag: -1%; ALDH1A1 inh: -2%; Tau ThT inhib: 16µM*

What do the screens show for `CC(=O)NCCc1cc2ccc(C)cc2[nH]c1=O`?
Tau fluor cs: -2%; HPGD inh: -20%; Tau fibril FP: -2%; NPSR antag: -3%[46.1 µM]; ALDH1A1 inh: 2%; Tau ThT inhib: -8%

What do the screens show for `CCc1ccc(NC(=O)Cn2nc(SC)c(S(=O)(=O)c3ccc(OC)cc3)c2N)cc1`?
Tau fluor cs: -21%; Tau fibril FP: inconclusive; Tau ThT inhib: 4%

What do the screens show for `COC(=O)C1=C(C(=O)OC)[C@@H]2Nc3ccccc3[C@@]23C[C@@H](C(=O)OC)N(S(=O)(=O)c2ccc4c(c2)OCCN4C)C3=N1`?
Tau fluor cs: -11%[11.6 µM]; HPGD inh: -2%; Tau fibril FP: inconclusive; ALDH1A1 inh: 3%[13.5 µM]; Tau ThT inhib: -2%[11.5 µM]

What do the screens show for `CCn1c(=S)[nH]c2c(c1=O)C(C)(C)Cc1ccccc1-2`?
Tau fluor cs: -20%; Tau fibril FP: -6%; NPSR antag: inconclusive; ALDH1A1 inh: 4%; Tau ThT inhib: -7%

Results for Cc1ccc(Nc2ncc3c(n2)CC(C)(C)CC3=O)cc1 ?
Tau fluor cs: -8%; Tau fibril FP: -8%; NPSR antag: -8%; ALDH1A1 inh: inconclusive; Tau ThT inhib: -3%

What do the screens show for `O=C(NC(=S)Nc1ccc(CN2CCCCC2)cc1)c1cccc(OCc2ccccc2)c1`?
Tau fluor cs: -21%; Tau fibril FP: 7%; NPSR antag: -24%; ALDH1A1 inh: inconclusive; Tau ThT inhib: -5%

What do the screens show for `O=C(CN1CCCCC1)Nc1ccccc1NC(=O)CN1CCCCC1`?
Tau fluor cs: 2%; HPGD inh: -2%; Tau fibril FP: -6%; NPSR antag: -7%[46.1 µM]; ALDH1A1 inh: 1%; Tau ThT inhib: -8%

How did Cc1ccc(O)c(C2=NNC(O)(C(F)(F)F)C2)c1 (stereo unspecified) do in these assays?
Tau fluor cs: inconclusive; HPGD inh: 25µM*; Tau fibril FP: -2%; NPSR antag: 24%[46.1 µM]; ALDH1A1 inh: 9%; Tau ThT inhib: -4%

How did CS(=O)c1nc(-c2ccc(Br)cc2)cc(-c2ccccc2)c1C#N (stereo unspecified) do in these assays?
Tau fluor cs: -23%; HPGD inh: 7%; Tau fibril FP: inconclusive; NPSR antag: 13µM*; ALDH1A1 inh: 13µM*; Tau ThT inhib: inconclusive

Results for CC(C)(C)c1cc(Br)c(O)c(CN(Cc2cc(C(C)(C)C)cc(Br)c2O)C2CCCCC2)c1 ?
HPGD inh: 3%; ALDH1A1 inh: 12%[13.5 µM]

Results for CCc1cccc(C)c1NC(=O)CSc1nc2c(c(=O)[nH]1)CCC2 ?
Tau fluor cs: 18%; Tau fibril FP: 8%; Tau ThT inhib: 14%

How did CCCCC(=O)Nc1ccc(NC(=S)NC(=O)CC)cc1OC do in these assays?
Tau fluor cs: -10%; HPGD inh: inconclusive; Tau fibril FP: -1%; NPSR antag: 1%; ALDH1A1 inh: inconclusive; Tau ThT inhib: inconclusive

What do the screens show for `CC(=O)N1CCC2(CC1)CN(c1ccccc1)C2`?
HPGD inh: -7%; ALDH1A1 inh: 16µM*

Results for Cn1cccc1Cc1nnc(SCC(=O)Nc2cccc(F)c2)n1CCc1ccccc1 ?
Tau fluor cs: -27%; HPGD inh: -11%; Tau fibril FP: -2%; NPSR antag: -38%; ALDH1A1 inh: inconclusive; Tau ThT inhib: -12%

How did O=C(NCCN1CCOCC1)c1cc2sccc2n1Cc1ccc(F)cc1 do in these assays?
Tau fluor cs: -12%; HPGD inh: 25µM*; Tau fibril FP: 0%; NPSR antag: -9%[46.1 µM]; ALDH1A1 inh: -14%; Tau ThT inhib: -3%

How did C=CCn1c2ccccc2c2nnc(SCC(=O)NC(C(=O)OC)C(C)C)nc21 (stereo unspecified) do in these assays?
Tau fluor cs: 4%; HPGD inh: 20µM*; Tau fibril FP: 4%; NPSR antag: -12%[46.1 µM]; ALDH1A1 inh: 20µM*; Tau ThT inhib: -5%

How did CC1Cc2ccccc2N1C(=O)CSc1nnc(NC(=O)Cc2cccs2)s1 (stereo unspecified) do in these assays?
Tau fluor cs: -9%; HPGD inh: -3%; Tau fibril FP: 1%; NPSR antag: 13µM*; ALDH1A1 inh: -5%; Tau ThT inhib: -5%

How did COc1ccc(C(=O)Nc2cc(OC)ccc2OC)cc1 do in these assays?
Tau fluor cs: -17%; HPGD inh: -12%; Tau fibril FP: -3%; NPSR antag: -17%[46.1 µM]; ALDH1A1 inh: 1%; Tau ThT inhib: -16%

Results for Cc1ccc(Cn2c(SC(C)C(N)=O)nc3ccccc3c2=O)cc1 (stereo unspecified) ?
Tau fluor cs: -11%; Tau fibril FP: -6%; NPSR antag: -24%; ALDH1A1 inh: inconclusive; Tau ThT inhib: 3%

Results for CC(/C=N/NC(=O)Cn1cnc2c1c(=O)n(C)c(=O)n2C)=C\c1ccco1 ?
Tau fluor cs: -9%; Tau fibril FP: 4%; NPSR antag: 43%; ALDH1A1 inh: 22µM*; Tau ThT inhib: inconclusive

How did O=[N+]([O-])/C(C(Cl)=C(Cl)Cl)=C(/Sc1ccccc1)N1CCCCC1 do in these assays?
Tau fluor cs: -27%; Tau fibril FP: inconclusive; NPSR antag: inconclusive; ALDH1A1 inh: 18µM*; Tau ThT inhib: 22µM*
